BAZ2B block: blocks human BAZ2B; Q9UIF8; AlphaScreen BAZ2B-H3K14Ac peptide displacement; Potency, µM (doses to about 114 µM), without a hit: top-dose activity change, negative = inhibition, usual class: inhibitors; 360,000 tested, 4.4% active; AID 504333; also: potency is read from the fitted curve at half-maximal effect; % is scaled to controls: 0 for no effect and ±100 for the full control effect; nearly all actives have a fitted effect of over 60% in size
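Compounds, titrated to a top concentration of 110 uM, were incubated 30 min at room temperature with preformed BAZ2B/acetyl-K14 H3 peptide complex (50 nM each). Proximity signal was measured by AlphaScreen after 20 min with beads.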
JMJD2A Tudor inh: inhibitors of human JMJD2A Tudor domain; Potency, µM (highest dose often 114 µM), for inactives: top-dose activity change, negative = inhibition, usual class: inhibitors; AID 504339; 390,000 tested, 4.4% active; AlphaScreen JMJD2A-Tudor / H3K4me3 peptide binding; also: potency is read from the fitted curve at half-maximal effect; % is scaled to controls: 0 for no effect and ±100 for the full control effect; nearly all actives have a fitted effect of over 50% in size
CtBP-E1A blk: blocks the CtBP interaction with E1A; AlphaScreen GST-E1A/His-CtBP binding, 1536-well; hits give low values; activity change, % (no concentration beside the values); AID 651724; 340,000 tested, 0.49% active; in the data active = activity change below about -65%; inconclusive = mostly about -30% to -63%; also: % is scaled to controls: 0 for no effect and ±100 for the full control effect
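Homogeneous bead-based format: GST-tagged E1A captured on glutathione donor beads, His-tagged CtBP on nickel acceptor beads; compounds precede bead addition by 2 h at 37 °C.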
Six1-Eya2 inh: inhibitors of human Six1/Eya2 interaction; Q15475+O00167; AlphaScreen GST-Six1/His-Eya2 binding, biochemical; hits give low values; activity change, % (test concentration not listed); 360,000 tested, 0.56% active; AID 651725; in the data active = activity change below about -65%; inconclusive = mostly about -30% to -63%; also: % is scaled to controls: 0 for no effect and ±100 for the full control effect
Target sequence (O00167 whole entry, looked up): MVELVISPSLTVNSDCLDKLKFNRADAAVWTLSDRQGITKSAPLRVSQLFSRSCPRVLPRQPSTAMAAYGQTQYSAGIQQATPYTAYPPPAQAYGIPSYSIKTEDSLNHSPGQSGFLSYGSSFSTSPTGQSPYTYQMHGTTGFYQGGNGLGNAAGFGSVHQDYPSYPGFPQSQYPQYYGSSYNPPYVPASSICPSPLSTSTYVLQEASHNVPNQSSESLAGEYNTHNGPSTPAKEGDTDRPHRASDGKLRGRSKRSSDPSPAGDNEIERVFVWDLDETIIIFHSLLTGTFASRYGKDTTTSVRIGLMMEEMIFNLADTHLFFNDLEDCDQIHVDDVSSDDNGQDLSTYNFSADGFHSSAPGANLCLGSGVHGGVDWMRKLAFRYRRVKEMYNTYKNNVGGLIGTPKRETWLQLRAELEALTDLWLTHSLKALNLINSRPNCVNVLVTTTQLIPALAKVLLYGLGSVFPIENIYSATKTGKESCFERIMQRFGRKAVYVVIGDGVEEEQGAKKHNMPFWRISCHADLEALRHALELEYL
Target sequence (Q15475 whole entry, looked up): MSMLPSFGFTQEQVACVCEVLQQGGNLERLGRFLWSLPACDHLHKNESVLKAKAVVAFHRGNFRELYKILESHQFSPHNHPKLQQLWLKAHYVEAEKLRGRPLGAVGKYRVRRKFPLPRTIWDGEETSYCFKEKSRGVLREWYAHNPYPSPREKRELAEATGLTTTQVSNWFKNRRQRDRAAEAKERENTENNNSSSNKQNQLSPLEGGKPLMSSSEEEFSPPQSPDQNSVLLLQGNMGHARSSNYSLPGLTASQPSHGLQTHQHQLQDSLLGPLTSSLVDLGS
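AlphaScreen with GST-Six1 and His-Eya2 (5X mix: 250 nM and 500 nM), glutathione donor and nickel acceptor beads; buffer 50 mM Tris pH 8.0, 300 mM NaCl, 1 mM TCEP; 1 h at 37 C in the dark.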
HP1b binding inh: inhibitors of HP1-beta chromodomain binding to methylated histone tails; AlphaScreen HP1-beta / biotin-H3K9me3 peptide binding; Potency, µM (series often up to 114 µM), for inactives: at the top dose activity change, negative = inhibition, actives largely listed as inhibitors; P83916; 390,000 tested, 0.56% active; also: potency is read from the fitted curve at half-maximal effect; nearly all actives have a fitted effect of over 70% in size
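HP1-beta protein (50 nM final) preincubated 30 min at room temperature with biotinylated H3(1-18)K9me3 peptide (50 nM) in PBS pH 7.4, 0.01% Tween-20, then compound added for 30 min. AlphaScreen streptavidin donor/nickel chelate acceptor beads (10 ug/mL final), 30 min dark, luminescence read.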
G9a block: G9a (human) methyltransferase inhibition | 350,000 tested, 8.8% active | Potency, µM (doses to about 102 µM), inactives show top-dose activity, negative = inhibition, usual class: inhibitors | AID 504332 | G9a H3K9 monomethylation, AlphaScreen, 2 h; also: potency is read from the fitted curve at half-maximal effect; % is scaled to controls: 0 for no effect and ±100 for the full control effect; nearly all actives have a fitted effect of over 75% in size
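G9a (20 nM) preincubated 15 min RT with compounds, then 500 nM biotinylated H3K9 peptide and 20 uM SAM added; 2 h RT reaction. Monomethyl-H3K9 product detected by AlphaScreen with anti-H3K9me1 antibody, streptavidin donor and anti-rabbit IgG acceptor beads.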
Numbers without * were called inactive; ? = inconclusive; . = no result shown; [ ] = remark or other dose. The list is not random: actives were taken first. Their share in the collection is about 10%. Unless noted, calls follow the shape of the dose curve; as a rule, active = well fitted inhibition curve with a large enough effect; inconclusive = small, poorly fitted or top-dose-only effect; inactive = no such curve, though single readings can be large or run the other way.

SMILES	BAZ2B block	JMJD2A Tudor inh	CtBP-E1A blk	Six1-Eya2 inh	HP1b binding inh	G9a block
CNc1nc(N)nc(OC(C(F)(F)F)C(F)(F)F)n1	-2%	9%	15	-1	40%	-1%
COc1ccc(-c2cc(=O)oc3c(O)c(O)ccc23)cc1	?	?	-6	-21	-32%	8.9µM*
Cc1ccc2cc(CN(CC3CCCO3)C(=S)NCc3ccco3)c(=O)[nH]c2c1C (stereo not given)	?	?	-16	-6	?	45µM*
Cc1ccc(C2C(C#N)=C(N)N(c3cccnc3)C3=C2C(=O)CCC3)c(C)c1 (stereo not given)	-9%	-13%	-3	1	41%	.
O=S1(=O)CCOCCCN1Cc1ccccc1	-21%	-11%	1	9	29%	13%
COc1ccccc1NC(=O)N(C)C[C@H]1Oc2ncc(Br)cc2C(=O)N([C@H](C)CO)C[C@H]1C	.	.	6	10	.	.
O=C1c2ccccc2C(=O)C1c1ccc(Br)cc1	?	?	-21	-4	-19%	?
COc1ccc(CC(=O)OCC(=O)Nc2ccc(N3CCOCC3)cc2)cc1	6%	-16%	.	-7	16%	50µM*
COc1ccc(C(=O)c2c(C(F)(F)F)oc3c2C(=O)c2ccccc2C3=O)cc1OC	?	?	?	?	?	14µM*
Cc1cccc(NC(=O)C2CCN(S(=O)(=O)c3ccc4[nH]c5c(c4c3)CCCCC5)CC2)c1	-4%	-31%	.	.	4%	-42%[59 µM]
CCc1cccc(NC(=O)CCSCCC(=O)Nc2cccc(CC)c2)c1	-22%	-6%	1	1	33%	50µM*
CC(=O)N1CN(CCCn2ccnc2)Cc2c1sc1c2CCCC1	?	-20%[11.4 µM]	-11	-6	40%	-8%[2.33 µM]
O=C(NNC(=S)Nc1ccc(Br)cc1)c1cccnc1	-1%	-16%	3	-6	10%	10µM*
O=C1COCCN1	.	-10%	.	.	24%	.
O=C(Nc1nnc(C2=COCCO2)o1)c1ccc(Cl)cc1	56µM*	79µM*	-17	-22	33%	-11%[59 µM]
Cc1ccc2cc(CCNC(=O)c3ccco3)c(=O)[nH]c2c1C	9%	-11%	-2	-6	48%	79µM*
CC(=O)c1ccc(NC(=O)Cn2c(-n3nc(C)cc3C)nc(C)c(C)c2=O)cc1	-6%	-18%	.	.	40%	4µM*
C#CCOCCOCCOCCNc1nc(N2CCN(C(=O)[C@H](CCCN=C(N)N)n3cc(C(N)[C@H](C)CC)nn3)CC2)nc(N2CCN(C(=O)[C@H](CCCN=C(N)N)n3cc(C(N)[C@@H](C)CC)nn3)CC2)n1 (stereo not given in full)	.	79µM*	-13	-8	3%	.
COc1ccc(C2NC(=S)NC(C)=C2C(=O)N2CCOCC2)cc1 (stereo not given)	5%	2%	3	-1	41%	40µM*
O=C1/C(=C\c2cc([N+](=O)[O-])ccc2O)SC(=S)N1Cc1ccc(Cl)cc1	25µM*	35µM*	.	-18	-22%	20µM*
O=C1CCCC2=C1C(c1ccc3c(c1)OCO3)c1c([nH]n(-c3ccccc3)c1=O)N2 (stereo not given)	-4%	-23%	-16	-11	-4%	40µM*
CC1(C)CC(=O)C2=C(C1)O[C@@]1(CCCCN3C(=O)c4ccccc4C3=O)Cc3ccccc3C2O1	-1%[22.9 µM]	.	.	.	.	.
Cc1cc(NC(=O)CS(=O)(=O)c2ccc(Cl)cc2)no1	-14%	79µM*	.	-2	27%	-7%
Cc1ccc(C(=O)OCC(=O)Nc2ccc(N3CCOCC3)cc2)cc1	11%	-10%	6	-8	22%	?
CCCCC(=O)Nc1ccc(C(=O)N2CCC(C(=O)OCC)CC2)cc1	2%	7%	4	4	27%	?
SMILES	BAZ2B block	JMJD2A Tudor inh	CtBP-E1A blk	Six1-Eya2 inh	HP1b binding inh	G9a block
CN(C)S(=O)(=O)c1cccc(-c2nnc(SCCNCCO)n2-c2ccc(F)cc2)c1	79µM*	50µM*	0	21	21%	?
CCC(C)c1ccc(NC(=S)Nc2ccc(OC)c(OC)c2)cc1 (stereo not given)	-35%	-35%	-12	-15	?	?
CSc1nc2ccc(Nc3nc(N4CCOCC4)nc(N4CCOCC4)n3)cc2s1	1%	-36%	-7	-2	3%	16µM*
Clc1cccc(/C(Cc2nc3ccccc3[nH]2)=N\Nc2ccccc2)c1	-36%	?	-13	0	0%	6.3µM*
CC1Cc2ccccc2N1S(=O)(=O)c1nnc(NC(=O)c2cccc(F)c2)s1 (stereo not given)	-9%	-29%	.	.	-10%	-9%[59 µM]
Cc1ccc(CNS(=O)(=O)c2ccc(F)c(F)c2)n1C	-24%	-26%	-1	9	-20%	45µM*
CCCCNc1c(-c2cc3ccccc3o2)nc2nc(C)cc(C)n12	.	.	-10	9	.	.
Cc1cccc(Cn2cc(S(=O)(=O)c3cccc(Cl)c3)c(=O)c3cc(F)c(N4CCOCC4)cc32)c1	4%	-5%	.	.	36%	6%[59 µM]
Clc1ccccc1-c1nc(NCc2cccs2)c2ccccc2n1	.	.	.	.	.	-37%[0.501 µM]
CCOC(=O)C1ON2CCCCC2C1(O)C(F)(F)F (stereo not given)	3%	-10%	2	-1	17%	8%
O=C(CSc1n[nH]c(=O)n1Cc1ccccc1)Nc1ccc(F)c(F)c1F	?	-13%	-1	3	24%	40µM*
CC(Oc1ccc(Cl)cc1)C(=O)Nc1ccccc1N1CCOCC1 (stereo not given)	.	20%	-1	1	63%	.
COc1ccc(S(=O)(=O)NCC(c2ccc(N(C)C)cc2)N2CCc3ccccc32)cc1 (stereo not given)	?	22µM*	.	.	?	13µM*
O=C(CN1CCN(c2ccccn2)CC1)N1c2ccccc2Sc2ccc(C(F)(F)F)cc21	22µM*	2µM*	-18	-15	16µM*	?
O=C(NC1CCS(=O)(=O)C1)C1CCCCN1S(=O)(=O)c1ccc(Cl)cc1 (stereo not given)	3%	-16%	7	-1	18%	28µM*
CCOC(=O)CNC(=O)c1sc2nc(C)cc(C)c2c1N	-1%	17%	-1	-1	50%	50µM*
CCC(Nc1ccc(OC)cc1)C(=O)N/N=C/c1ccc([N+](=O)[O-])cc1 (stereo not given)	45µM*	?	-1	-11	-20%	?
COc1cccc(CNC(=O)Cc2ccc(NC(=O)N3CCSc4ncccc43)cc2)c1OC	-15%	-7%	.	.	10%	-2%[59 µM]
O=C(OCc1cn([C@H]2C[C@H](c3ccc(Cl)cc3)N(Cc3cccs3)C[C@@H]2O)nn1)c1ccccc1	.	.	0	-9	.	.
COc1cc(C=NCC2OCCc3ccccc32)cc(OC)c1 (stereo not given)	-23%	-21%	-13	6	22%	33%[59 µM]
COc1ccc(NC(=O)Cn2nnc(C(=O)Nc3ccc(F)c(Cl)c3)c2N)cc1	-18%	-6%	-20	9	20%	14%[59 µM]
CCOc1ccc(S(=O)(=O)N2CCN(c3nc(-c4ccccc4)nc4ccccc34)CC2)cc1	.	-20%	.	.	18%	.

Source: PubChem (National Center for Advancing Translational Sciences (NCATS))
